Measured values published in the supplement of paper PMC11001985.
Unmarked numbers belong to inactive results.

What follows are targets tested with C#CCNC(=O)CCSSCCC(=O)NCCc1ccc(C=O)c(C=O)c1 (assay: lysine labeling ratio R10:1 (500 µM / 50 µM probe), SILAC-ABPP in living cells; higher = lower intrinsic lysine reactivity toward the probe, active = 2 or less). Settings: HeLa; probe concentrations 500 vs 50 µM.
Procedure, shortened: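 Measurements came from LC-MS/MS on a TIMS-TOF Pro of mixed SILAC light and heavy HeLa lysates after click to biotin-azide, trypsin digestion, neutravidin capture, DTT release and alkylation. Before lysis, the living cells sat in PBS at room temperature with 50 µM or 500 µM of an alkyne-tagged, disulfide-linked lysine probe, and labels were swapped forward and reverse. R per lysine is the median across both swap directions of the filtered median high-probe/low-probe MS1 peptide ratio. The cap is 20.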

Chain of UniProt P02675 (P02675 whole entry): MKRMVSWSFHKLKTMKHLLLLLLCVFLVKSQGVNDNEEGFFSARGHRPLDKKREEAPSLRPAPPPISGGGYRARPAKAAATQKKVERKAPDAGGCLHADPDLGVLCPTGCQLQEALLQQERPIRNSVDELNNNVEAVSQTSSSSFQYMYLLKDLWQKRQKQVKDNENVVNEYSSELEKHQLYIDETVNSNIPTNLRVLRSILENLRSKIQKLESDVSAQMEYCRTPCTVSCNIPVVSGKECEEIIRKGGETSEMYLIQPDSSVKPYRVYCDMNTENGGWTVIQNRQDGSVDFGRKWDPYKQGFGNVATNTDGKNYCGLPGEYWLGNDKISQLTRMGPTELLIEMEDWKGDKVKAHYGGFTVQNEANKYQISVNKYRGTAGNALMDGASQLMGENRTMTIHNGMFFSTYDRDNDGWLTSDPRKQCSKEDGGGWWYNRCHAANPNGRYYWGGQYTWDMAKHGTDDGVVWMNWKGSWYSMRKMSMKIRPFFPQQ
Chain of UniProt P09543 (P09543 whole entry): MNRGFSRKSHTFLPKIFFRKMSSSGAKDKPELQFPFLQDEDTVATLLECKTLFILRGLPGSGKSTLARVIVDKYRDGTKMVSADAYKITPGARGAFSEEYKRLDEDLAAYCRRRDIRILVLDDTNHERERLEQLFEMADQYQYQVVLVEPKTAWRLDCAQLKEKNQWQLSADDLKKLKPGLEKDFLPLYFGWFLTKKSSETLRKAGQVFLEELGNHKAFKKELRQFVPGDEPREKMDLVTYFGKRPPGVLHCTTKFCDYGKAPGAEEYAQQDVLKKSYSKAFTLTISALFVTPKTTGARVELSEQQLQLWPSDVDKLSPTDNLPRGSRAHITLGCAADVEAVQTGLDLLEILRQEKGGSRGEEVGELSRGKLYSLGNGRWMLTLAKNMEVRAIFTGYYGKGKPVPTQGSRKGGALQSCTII
Chain of UniProt Q01082 (Q01082 whole entry): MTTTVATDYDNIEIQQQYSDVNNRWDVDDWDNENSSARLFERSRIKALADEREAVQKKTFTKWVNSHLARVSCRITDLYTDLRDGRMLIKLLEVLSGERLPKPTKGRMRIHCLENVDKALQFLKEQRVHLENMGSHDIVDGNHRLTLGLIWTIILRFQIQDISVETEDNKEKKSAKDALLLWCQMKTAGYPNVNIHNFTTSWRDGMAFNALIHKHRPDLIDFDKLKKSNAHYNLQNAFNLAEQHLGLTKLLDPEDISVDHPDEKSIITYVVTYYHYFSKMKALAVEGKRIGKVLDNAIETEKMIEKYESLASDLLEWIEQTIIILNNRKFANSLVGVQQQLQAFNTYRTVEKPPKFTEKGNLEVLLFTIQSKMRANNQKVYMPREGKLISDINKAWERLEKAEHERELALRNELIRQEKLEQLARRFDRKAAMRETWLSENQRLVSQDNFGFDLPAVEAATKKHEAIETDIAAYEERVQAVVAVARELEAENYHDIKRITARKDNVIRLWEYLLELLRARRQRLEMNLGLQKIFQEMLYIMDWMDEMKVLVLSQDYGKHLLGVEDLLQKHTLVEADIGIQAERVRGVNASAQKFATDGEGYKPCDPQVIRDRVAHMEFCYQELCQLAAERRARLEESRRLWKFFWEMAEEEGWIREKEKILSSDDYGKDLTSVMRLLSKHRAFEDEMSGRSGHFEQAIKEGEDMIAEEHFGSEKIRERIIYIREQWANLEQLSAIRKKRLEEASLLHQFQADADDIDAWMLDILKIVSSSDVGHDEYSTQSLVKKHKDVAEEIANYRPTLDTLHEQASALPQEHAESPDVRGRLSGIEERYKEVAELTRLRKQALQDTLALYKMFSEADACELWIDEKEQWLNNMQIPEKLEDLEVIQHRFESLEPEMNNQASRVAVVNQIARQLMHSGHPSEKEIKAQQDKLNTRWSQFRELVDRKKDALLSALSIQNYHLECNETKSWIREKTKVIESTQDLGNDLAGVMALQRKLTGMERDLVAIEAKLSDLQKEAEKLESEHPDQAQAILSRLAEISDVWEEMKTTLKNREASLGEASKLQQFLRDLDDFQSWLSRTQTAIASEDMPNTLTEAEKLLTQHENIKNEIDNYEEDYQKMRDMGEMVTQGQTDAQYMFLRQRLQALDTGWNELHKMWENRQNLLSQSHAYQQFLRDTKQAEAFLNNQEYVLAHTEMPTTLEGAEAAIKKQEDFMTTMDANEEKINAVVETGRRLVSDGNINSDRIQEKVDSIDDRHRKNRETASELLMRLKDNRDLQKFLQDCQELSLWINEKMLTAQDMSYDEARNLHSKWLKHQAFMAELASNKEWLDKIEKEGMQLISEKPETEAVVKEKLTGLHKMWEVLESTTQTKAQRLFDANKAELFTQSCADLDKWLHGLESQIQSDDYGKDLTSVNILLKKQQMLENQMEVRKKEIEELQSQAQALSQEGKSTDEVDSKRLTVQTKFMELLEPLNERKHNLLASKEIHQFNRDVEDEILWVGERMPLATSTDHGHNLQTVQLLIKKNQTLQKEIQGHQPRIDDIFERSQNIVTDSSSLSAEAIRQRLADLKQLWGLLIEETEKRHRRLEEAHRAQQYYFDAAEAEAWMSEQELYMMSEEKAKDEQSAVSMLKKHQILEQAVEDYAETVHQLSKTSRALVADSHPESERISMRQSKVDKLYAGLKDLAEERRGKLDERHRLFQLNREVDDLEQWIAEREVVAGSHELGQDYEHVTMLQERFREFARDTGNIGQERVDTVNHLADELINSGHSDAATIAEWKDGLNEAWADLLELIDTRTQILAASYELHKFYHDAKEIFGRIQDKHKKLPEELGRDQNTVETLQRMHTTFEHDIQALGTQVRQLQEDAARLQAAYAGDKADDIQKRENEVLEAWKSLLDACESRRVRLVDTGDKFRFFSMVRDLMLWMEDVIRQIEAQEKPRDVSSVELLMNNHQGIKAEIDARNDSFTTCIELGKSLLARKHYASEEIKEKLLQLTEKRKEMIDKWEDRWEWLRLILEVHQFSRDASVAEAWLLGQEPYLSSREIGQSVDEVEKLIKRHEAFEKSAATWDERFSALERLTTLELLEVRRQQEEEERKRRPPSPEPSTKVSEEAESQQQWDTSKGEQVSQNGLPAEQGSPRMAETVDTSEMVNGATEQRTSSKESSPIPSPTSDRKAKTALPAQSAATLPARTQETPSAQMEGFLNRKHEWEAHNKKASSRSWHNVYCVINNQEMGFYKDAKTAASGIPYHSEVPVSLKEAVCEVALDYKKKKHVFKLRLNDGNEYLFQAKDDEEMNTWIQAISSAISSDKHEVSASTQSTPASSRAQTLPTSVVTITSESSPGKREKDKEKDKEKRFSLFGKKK
Chain of UniProt P55290 (P55290 whole entry): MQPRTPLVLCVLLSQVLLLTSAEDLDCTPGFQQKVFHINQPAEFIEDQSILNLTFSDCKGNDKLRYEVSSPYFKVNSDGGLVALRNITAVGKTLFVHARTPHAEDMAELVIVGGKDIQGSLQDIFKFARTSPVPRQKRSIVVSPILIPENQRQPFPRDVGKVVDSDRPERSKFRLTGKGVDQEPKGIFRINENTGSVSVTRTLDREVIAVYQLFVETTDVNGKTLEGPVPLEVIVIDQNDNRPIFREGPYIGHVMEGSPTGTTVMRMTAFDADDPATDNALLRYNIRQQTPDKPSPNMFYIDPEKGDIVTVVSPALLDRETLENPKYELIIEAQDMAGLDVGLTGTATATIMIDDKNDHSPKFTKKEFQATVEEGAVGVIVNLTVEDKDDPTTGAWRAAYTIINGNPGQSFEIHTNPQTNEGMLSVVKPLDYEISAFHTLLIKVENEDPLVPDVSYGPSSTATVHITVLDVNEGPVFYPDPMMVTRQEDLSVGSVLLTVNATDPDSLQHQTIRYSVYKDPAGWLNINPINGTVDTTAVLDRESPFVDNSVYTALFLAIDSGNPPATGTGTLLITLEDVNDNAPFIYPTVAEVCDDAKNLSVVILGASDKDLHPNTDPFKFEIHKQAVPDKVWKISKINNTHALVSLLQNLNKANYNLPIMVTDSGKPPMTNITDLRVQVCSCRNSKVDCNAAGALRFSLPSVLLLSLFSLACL
Chain of UniProt Q9HB71 (Q9HB71 whole entry): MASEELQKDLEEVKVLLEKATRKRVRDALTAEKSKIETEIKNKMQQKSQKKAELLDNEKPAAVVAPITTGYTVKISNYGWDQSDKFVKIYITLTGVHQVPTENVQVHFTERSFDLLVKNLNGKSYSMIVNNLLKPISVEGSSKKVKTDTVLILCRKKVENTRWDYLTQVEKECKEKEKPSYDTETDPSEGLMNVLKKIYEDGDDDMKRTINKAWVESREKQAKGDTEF
Chain of UniProt P17844 (P17844 whole entry): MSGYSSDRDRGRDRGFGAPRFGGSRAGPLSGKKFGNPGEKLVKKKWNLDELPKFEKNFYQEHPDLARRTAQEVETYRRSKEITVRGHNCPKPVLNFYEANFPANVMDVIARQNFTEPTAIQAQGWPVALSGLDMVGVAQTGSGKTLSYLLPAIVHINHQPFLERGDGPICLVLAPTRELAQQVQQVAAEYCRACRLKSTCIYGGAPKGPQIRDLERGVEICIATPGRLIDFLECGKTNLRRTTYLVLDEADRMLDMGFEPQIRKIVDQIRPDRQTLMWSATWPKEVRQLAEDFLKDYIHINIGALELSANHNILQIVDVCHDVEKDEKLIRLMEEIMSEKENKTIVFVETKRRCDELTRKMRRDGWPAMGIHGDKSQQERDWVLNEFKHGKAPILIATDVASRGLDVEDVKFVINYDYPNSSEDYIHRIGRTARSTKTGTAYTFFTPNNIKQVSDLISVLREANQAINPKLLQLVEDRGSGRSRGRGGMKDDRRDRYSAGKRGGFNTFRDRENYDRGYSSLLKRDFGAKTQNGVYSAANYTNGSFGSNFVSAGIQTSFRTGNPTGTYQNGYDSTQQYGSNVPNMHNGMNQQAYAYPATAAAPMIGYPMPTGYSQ

Row | Target | lysine labeling ratio R10:1
1 | DDX5 (lysine site: K523) (UniProt P17844) | 4.4
2 | ITGA2 (lysine site: K261) (UniProt P17301) | 1.26 (active)
3 | HSPG2 (lysine site: K1414) (UniProt P98160) | 1.42 (active)
4 | KTN1 (lysine site: K543) (UniProt Q86UP2) | 5.74
5 | UniProt Q15149 (lysine site: K2154) | 1.47 (active)
6 | UniProt Q86V81 (lysine site: K235) | 2.42
7 | CNP (lysine site: K402) (UniProt P09543) | 2.29
8 | CACYBP (lysine site: K19) (UniProt Q9HB71) | 7.06
9 | VPS35 (lysine site: K515) (UniProt Q96QK1) | 1.25 (active)
10 | UniProt P62913 (lysine site: K67) | 3.62
11 | AGRN (lysine site: K77) (UniProt O00468) | 1.69 (active)
12 | SPTBN1 (lysine site: K1249) (UniProt Q01082) | 4.92
13 | RPL34 (lysine site: K85) (UniProt P49207) | 1.67 (active)
14 | CDH13 (lysine site: K161) (UniProt P55290) | 6.29
15 | FGB (lysine site: K422) (UniProt P02675) | 2.18
16 | UniProt P61353 (lysine site: K98) | 1.21 (active)
17 | SPTAN1 (lysine site: K441) (UniProt Q13813) | 2.17
